Test results: PubChem BioAssay (NCI)
About 83,000 compounds went through this panel and 20% of them were active in at least one assay; those are over-represented in the sample as a whole.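 Method: cells in 96-well plates; compound added at one concentration; 48 h incubation; percent growth measured; values under 10 scored active.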 Active and inactive are the calls of the source.

Tests used:
Assay in all cases: NCI-60 one-dose screen, 48 h (100 = growth as untreated, 0 = no growth, -100 = all killed)
Details in all cases: 10 µM unless noted
[1] = test system: T-47D breast
[2] = test system: BT-549 breast
[3] = test system: MDA-MB-435 melanoma
[4] = test system: SW-620 colon
[5] = test system: MCF7 breast
[6] = test system: HCT-116 colon
[7] = test system: HCC-2998 colon
[8] = test system: KM12 colon

Measured: growth

COc1cc(C(=O)/C=C/c2c(-c3cccs3)nc3ccccn23)cc(OC)c1OC
inactive: [1] 18.2% | [3] 11% | [7] 17.1%
active: [2] -16.9% | [4] 4.78% | [5] 7.96% | [6] -5.59% | [8] -25.6%

O=C(CN1C(=O)/C(=C/c2ccco2)SC1=S)NCCc1c[nH]c2ccc(F)cc12
inactive: [1] 103% | [2] 97.4% | [3] 104% | [4] 107% | [5] 97.5% | [6] 96.6% | [7] 115% | [8] 101%

Cc1nn(-c2ccccc2)c(/N=C/N(C)C)c1/C=C/C(=O)c1ccc(Cl)cc1
inactive: [1] 101% | [2] 87.3% | [3] 98.4% | [4] 93.3% | [5] 85.9% | [6] 74.7% | [7] 101% | [8] 101%

COc1cc2c3c(c1O)-c1ccccc1[C@@H]1OC(=O)N(CC2)[C@H]31
inactive: [1] 89.6% | [2] 111% | [3] 107% | [4] 105% | [5] 90% | [6] 99.3% | [7] 96.8% | [8] 108%

Cc1cc(F)ccc1S(=O)(=O)Nc1cc(-c2c(O)ccc3ccccc23)c(O)c2ccccc12
inactive: [2] 30.1% | [3] 28% | [4] 25.8% | [5] 30.1%
active: [1] 7.54% | [6] 5.49% | [7] -3.54% | [8] 3.55%

Cc1cc(C)cc(Nc2ccc([N+](=O)[O-])c(NCCN3CCOCC3)n2)c1
active: [2] 9.31% | [3] -30.1% | [6] 5.31% | [7] 9%
inactive: [1] 56.3% | [4] 31% | [5] 13.2% | [8] 15.4%

Cc1ccc2nc(Cl)c(Cn3nnnc3SCc3ccccc3)cc2c1
inactive: [1] 84.6% | [2] 92.3% | [3] 103% | [4] 96.1% | [5] 87.9% | [6] 89.5% | [7] 111% | [8] 101%

COc1cccc(NC(=O)c2cccc(C3CCc4c(cc(OC)c(OC)c4OC)O3)c2)c1 (stereo unspecified)
inactive: [1] 20.5% | [2] 41.5% | [3] 79.6% | [4] 100% | [5] 74.3% | [6] 62.4% | [7] 81.4% | [8] 81.5%

COc1ncc2cc1NS(=O)(=O)c1cccc(c1)C(=O)NCC1=CC=C(S1)c1ncnc3c1SC2=C3C
active: [1] -29% | [2] -52.7% | [3] -28.6% | [4] 3.04% | [5] -12.5% | [6] -31.8% | [7] -43.1% | [8] -62.1%

O=C(c1ccc(Cl)cc1Cl)N1c2ccccc2Sc2ccccc21
inactive: [1] 67.3% | [2] 54.6% | [3] 47.9% | [4] 38.3% | [5] 52.4% | [6] 22.8% | [7] 64.6% | [8] 49.8%

O=C1/C(=C/c2cccc([N+](=O)[O-])c2)COc2ccc(O)cc21
active: [4] -47.3% | [5] -26.2% | [6] -44.6%
inactive: [1] 46.2% | [2] 63.3% | [3] 12.4% | [7] 58.7% | [8] 15.5%

CN(C)c1ccc(C(=NO)c2ccc(N(C)C)cc2)cc1
inactive: [1] 45.8% | [2] 53.4% | [4] 13.4% | [5] 32.6% | [6] 18.5% | [7] 58.6% | [8] 13.6%
active: [3] -43.2%

O=c1[nH]cnc2c1C(c1ccc(Br)cc1)c1sc3c(F)cccc3c1O2 (stereo unspecified)
inactive: [1] 83.9% | [2] 99.1% | [3] 100% | [4] 90.6% | [5] 77.3% | [6] 98.9% | [7] 111% | [8] 88.8%

CCCNc1nc2ccccc2c2c(=O)c3cccc(Cl)c3sc12
inactive: [1] 51.8% | [2] 99% | [3] 101% | [4] 97.8% | [5] 31.2% | [6] 72.4% | [7] 103% | [8] 90.4%

CCCCCCCCn1ccc2cc(NC(=O)Cn3cc(CN4CCC(C)CC4)nn3)ccc21
active: [1] 6.9% | [3] -75.6% | [4] -72.1% | [5] 4.43% | [6] -18.6% | [7] -78.8% | [8] 4.72%
inactive: [2] 78.1%

CNCc1cccc2c1OCCOCCN(C)C(=O)CN(C)S(=O)(=O)c1ccc(cc1)-c1cnc(N)c(n1)C(=O)N2
active: [1] -9.54% | [3] -91.8% | [4] -4.13% | [6] -69% | [8] 9.24%
inactive: [2] 92.4% | [5] 11.6% | [7] 28%

CCn1c2ccc(O)cc2c2c(C)c3c[n+](C(C)C)ccc3c(C)c21
inactive: [3] 28.5% | [4] 25.6% | [5] 17.8% | [6] 37.3% | [7] 42.6% | [8] 15%
active: [1] -15.4% | [2] 9.02%

CCN(CC)S(=O)(=O)c1ccc(S(=O)(=O)N2CCC[C@@H](C(=O)N3CCN(C(=O)OC(C)(C)C)CC3)C2)cc1
inactive: [1] 44.5% | [2] 61.5% | [3] 60.6% | [4] 80.4% | [5] 49.3% | [6] 54.1% | [7] 89.6% | [8] 76.9%

COc1ccc2nc3ccccc3c(NCc3ccccc3)c2c1
active: [5] 4.29% | [7] -35.5%
inactive: [1] 35.3% | [2] 50.3% | [3] 33.8% | [4] 19.5% | [6] 14.8% | [8] 36.5%

CC1CN=C(c2cccc(-c3ccc(-c4ccccc4)o3)c2)N1 (stereo unspecified)
active: [1] -31.8% | [3] -75.8% | [4] -40.6% | [5] -57.2% | [6] -67.9% | [7] -65.4% | [8] -8.35%
inactive: [2] 50.8%

O=C(O)c1cccc(N/C=C/C(=O)c2cc3cc(Br)ccc3oc2=O)c1
inactive: [1] 90.5% | [2] 86.1% | [3] 96.5% | [4] 98.1% | [5] 88.4% | [6] 93.3% | [7] 105% | [8] 95.8%

COc1ccc(NC(=O)c2sc3nc(C)c(C(O)c4ccccc4)cc3c2N)cc1 (stereo unspecified)
active: [3] -27.8%
inactive: [1] 23.9% | [2] 65.8% | [4] 25.4% | [5] 19.1% | [6] 21.4% | [7] 19.4% | [8] 20.3%

O=C1/C(=C/c2ccc(C(F)(F)F)cc2)COc2ccc(O)cc21
active: [4] 1.98% | [5] 6.03%
inactive: [1] 78% | [2] 72.8% | [3] 87.7% | [6] 33.2% | [7] 94.1% | [8] 52.2%

NNC(=S)N/N=C/c1ccccn1
active: [1] 9.69%
inactive: [2] 55% | [3] 46.4% | [4] 51.3% | [5] 15.7% | [6] 19.8% | [7] 28.8% | [8] 29.2%

NC(=O)OCCn1cc(-c2nc(-c3c[nH]c4ncccc34)cs2)c2ccccc21
inactive: [1] 44.7% | [2] 32.8% | [5] 18.3% | [6] 30.8% | [7] 71.7% | [8] 23%
active: [3] -33.4% | [4] 8.68%

CCCCCCCCCCCCCCCCOC(=O)c1c(C)[nH]c(/C=C2\N=C(c3ccc[nH]3)C=C2OC)c1C
active: [5] 8.67% | [6] -0.291%
inactive: [1] 31.2% | [2] 55.1% | [3] 15.7% | [4] 10.9% | [7] 24.3% | [8] 22.7%

O=C1N[C@@H]2[C@@H](O)[C@@H](O)[C@H](O)C[C@H]2c2cc3c(c(O)c21)OCCO3
active: [1] -15.8% | [2] -17.5% | [3] 1.45% | [4] 4.85% | [5] -13.3% | [6] -3.3% | [7] -46.2% | [8] -2.6%

CCCCCn1sc(=O)n(Cc2ccc(CNC(=O)OCc3ccc4c(Cl)cc(Cl)c(O)c4n3)cc2)c1=O
inactive: [1] 60.8% | [2] 71.1% | [3] 68% | [4] 58.4% | [5] 69.5% | [6] 44.6% | [7] 95.2% | [8] 57.5%

Cn1c(/C=C/[N+](=O)[O-])cc2ccccc21
active: [2] -43.2% | [3] -21.6% | [4] -70.8% | [5] -50.5% | [6] -74% | [7] -95.1% | [8] -63.8%
inactive: [1] 37.4%

CCN1C(=O)N(CC)C2C1NN=c1s/c(=C3\C(=O)N(CCc4ccccc4)c4ccccc43)c(=O)n12 (stereo unspecified)
active: [3] -40.9% | [6] 2.18%
inactive: [1] 44.4% | [2] 14.2% | [4] 23.1% | [5] 11.6% | [7] 13.2% | [8] 13.9%

CCCCn1sc(=O)n(Cc2ccc(CNC(=O)OCc3ccc4c(Cl)cc(Cl)c(O)c4n3)cc2)c1=O
inactive: [1] 62.8% | [2] 81.4% | [3] 69.6% | [4] 61% | [5] 63.5% | [6] 46.3% | [7] 98.7% | [8] 65.1%

CCCCCCCCn1ccc2cc(NC(=O)Cn3cc(CN4CCCCCC4)nn3)ccc21
inactive: [2] 96.8%
active: [1] -47.4% | [3] -85.3% | [4] -78.3% | [5] -23.2% | [6] -77.3% | [7] -80.9% | [8] -27.8%
